Consider 90 molecules from PubChem BioAssay AID1851 (National Center for Advancing Translational Sciences (NCATS), 2009).

Each structure is given as a SMILES string. Among all 16,000 compounds or so, about 5,800 (36%) were called active. About 23% were inconclusive and are not listed. This is one part of the list. Unmarked numbers belong to inactive results. Calls follow the shape of the dose curve; as a rule, active = well fitted curve in the direction sought with a large enough effect; inconclusive = small, poorly fitted or top-dose-only effect, or effect the other way; inactive = no such curve, though single readings can be large or run the other way. Peptide text beside a SMILES is read from it.
% is scaled to controls: 0 for no effect and ±100 for the full control effect.

The target in this assay is Cytochrome P450 2C19 (Homo sapiens) (UniProt P33261). The assay can be described thus: Cytochrome panel assay with activity outcomes. To be noted: recombinant CYP, pro-luciferin dealkylation, luminescence, p450-cyp2c19; series mostly up to 57.1 µM; activity, negative = inhibition: at the top concentration.
Sequence of Cytochrome P450 2C19 (Homo sapiens) (P33261 whole entry, looked up): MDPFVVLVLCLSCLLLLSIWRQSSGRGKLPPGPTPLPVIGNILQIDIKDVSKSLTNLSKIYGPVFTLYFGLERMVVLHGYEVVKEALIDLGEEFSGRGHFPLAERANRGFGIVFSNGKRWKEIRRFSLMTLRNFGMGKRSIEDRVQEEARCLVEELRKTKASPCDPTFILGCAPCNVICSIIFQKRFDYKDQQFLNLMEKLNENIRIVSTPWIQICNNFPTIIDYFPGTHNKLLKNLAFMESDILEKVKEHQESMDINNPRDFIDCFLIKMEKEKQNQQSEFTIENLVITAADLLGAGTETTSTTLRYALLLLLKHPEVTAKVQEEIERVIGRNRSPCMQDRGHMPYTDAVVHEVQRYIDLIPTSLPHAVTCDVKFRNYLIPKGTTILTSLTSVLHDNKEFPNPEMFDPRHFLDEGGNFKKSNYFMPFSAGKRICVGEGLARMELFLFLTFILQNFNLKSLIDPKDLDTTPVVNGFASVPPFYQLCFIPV
Consider `C=CCN1C(=NC(=O)CC)SC2CS(=O)(=O)CC21` (stereo not given), for which the “activity, negative = inhibition” value is -1.43%.

Usually AC50 stands for the concentration giving half of the maximal activity seen. Take `O=C(O)Cc1nn(Cc2ccc(Br)cc2F)c(=O)c2ccccc12`: the “activity, negative = inhibition” value is -24.3%.

Consider `O=C(N=NC(=O)c1ccc2c(O)n(C3CCCCC3)c(O)c2c1)c1cccnc1`, for which the “activity, negative = inhibition” value was -21.3%.

For the molecule `O=c1c(-c2ccccc2)nc2cnc(Oc3cccc(Cl)c3)nc2n1C1CC1`, the “activity, negative = inhibition” value was -83.9%.

Regarding `Oc1ccc(Cn2cc[nH]c2=S)cc1`, the “activity, negative = inhibition” value is 5.78%.

In the case of `CO[C@]1(NC(=O)Cc2cccs2)C(=O)N2C(C(=O)O)=C(COC(N)=O)CS[C@H]21`, the activity, negative = inhibition is 0.361% [at 25.6 µM].

For `COc1cccc(-c2cc(C(F)(F)F)nc(N3CCN(c4ccccc4)CC3)n2)c1`, the AC50 is 8.91 µM (active).

Take `O=c1c2ccccc2nnn1CSc1nnnn1-c1ccccc1`: the AC50 is 7.94 µM (active).

With `Cc1ccc(OCC(=O)N2CCN(c3ccc([N+](=O)[O-])c(N4CCOCC4)c3)CC2)cc1`, the AC50 was 14.1 µM (active).

Consider `CCC(=O)NC(=S)Nc1ccc(NC(=O)COc2ccc(Cl)cc2Cl)cc1`, for which the AC50 was 2.82 µM (active).

In the case of `COc1ccc(C(=O)N2CCC3(CC2)CCN(C(c2ccccc2)c2ccccc2)CC3)cc1`, the “activity, negative = inhibition” value was -41.3%.

As to `C[C@@H]1[C@H]2CC[C@@H]3[C@@H]4CC=C5C[C@@H](N(C)C)CC[C@]5(C)[C@@H]4CC[C@@]32CN1C`, the activity, negative = inhibition is -42.1% [at 25.6 µM].

For the molecule `CSc1nc(Oc2ccc(F)cc2)c2ccccc2n1`, the AC50 is 7.08 µM (active).

As for `COc1ccc(CCCC(=O)NC2CCCCC2)cc1`, the AC50 is 3.16 µM (active).

For `N#Cc1ccccc1NC(=O)Nc1cccs1`, the “activity, negative = inhibition” value is 13%.

Regarding `CC(C)(CO[C@H]1C[C@H]2CC[C@@]1(C)C2(C)C)[N+](=O)[O-]`, the activity, negative = inhibition is 12.6% [at 11.4 µM].

As for `Cc1n[nH]c(=O)n1-c1cccc(C(F)(F)F)c1`, the “activity, negative = inhibition” value is -22%.

Turning to `Oc1cccc(-c2nc3c4c(ncn3n2)-c2ccccc2CC42CCCC2)c1`, the AC50 is 25.1 µM (active).

For the molecule `COc1ccccc1NC(=O)CC1COc2ccccc2O1` (stereo not given), the AC50 is 7.08 µM (active).

As for `CS(=O)(=O)N1CCC[C@@]2(CCN(C(=O)Nc3ccccc3)C2)C1`, the “activity, negative = inhibition” value is 7.58%.

For the molecule `COc1ccccc1NC(=S)NCCc1ccccc1`, the AC50 is 3.16 µM (active).

For the molecule `N#Cc1ccc(CN2CCC3(CC2)CCN(S(=O)(=O)c2ccccc2)CC3)cc1`, the “activity, negative = inhibition” value was 5.6%.

For the molecule `CN(C)Cc1c[nH]c2nc[nH]c(=O)c12`, the activity, negative = inhibition was 42.6% [at 11.4 µM].

In the case of `N#CCCn1c(=O)c(-c2ccc(F)cc2)nc2cnc(OCc3ccccc3)nc21`, the “activity, negative = inhibition” value is 15.8%.

As to `O=C(Nc1cccc(-c2cn3cccnc3n2)c1)c1ccco1`, the “activity, negative = inhibition” value was -20.9%.

As to `CNCCNS(=O)(=O)c1cccc2cnccc12`, the “activity, negative = inhibition” value was -28.3%.

As for `COc1ccc(NC(=O)CSc2nnc(Cc3cccn3C)n2CCc2ccccc2)c(OC)c1`, the AC50 was 3.16 µM (active).

`CCNc1ncc2nc(-c3cccs3)c(=O)n(CCC#N)c2n1`: the “activity, negative = inhibition” value is -20.2%.

Turning to `CO[C@@H]1COC(=O)[C@H](Cc2ccccc2)NC(=O)C/C=C\[C@@H](C)[C@H](OC)COC(=O)[C@@H](C)NC(=O)C/C=C\[C@H]1C`, the “activity, negative = inhibition” value was 10.6% [at 11.4 µM].

For `CCCOc1ccc(-c2nc(N)n[nH]2)cc1`, the AC50 result was “inactive”.

For the molecule `C=C(C)c1cccc(C(C)(C)NC(=O)Nc2cc(C)ccc2OC)c1`, the AC50 was 3.98 µM (active).

Turning to `O=C(Oc1ccccc1)N1CCC[C@@]2(CCN(c3ncccn3)C2)C1`, the AC50 is 2.51 µM (active).

In the case of `CCNc1ncc2ncc(=O)n(C[C@H]3CCCO3)c2n1`, the “activity, negative = inhibition” value is 13.9%.

Take `O=C(Oc1ccccc1[N+](=O)[O-])c1cccnc1`: the “activity, negative = inhibition” value was 2.69%.

As to `CC(C)OC(=O)c1cc2c(ccn2C)n1CC(=O)N1CCC(Cc2ccccc2)CC1`, the AC50 was 14.1 µM (active).

In the case of `Clc1cccc(CSc2nnc(-c3sccc3-n3cccc3)o2)c1`, the AC50 was 1.58 µM (active).

`COc1ccc2[nH]cc(CCNc3ncncc3-c3ccccc3Cl)c2c1`: the half-maximal activity concentration (AC50) is 0.0631 µM (active).

In the case of `COc1ccc(C(=O)NC(=S)NC(C)C)cc1Br`, the AC50 was 2.24 µM (active).

Take `COC(=O)C1CCN(c2cc(=O)n(C3CCCCC3)c(=O)[nH]2)CC1`: the AC50 is 3.98 µM (active).

For the molecule `O=C1C2C3C=CC(C3)C2C(=O)N1c1ncn[nH]1` (stereo not given), the “activity, negative = inhibition” value was -7.13%.

With `CN(C)c1oc(-c2ccccc2)nc1C#N`, the AC50 was 15.8 µM (active).

In the case of `Cn1c(=O)c2c(-c3cccc(F)c3)c3c(nc2n(C)c1=O)-c1ccccc1C3O` (stereo not given), the “activity, negative = inhibition” value was -77.1%.

As for `c1ccc2c(CC3NCCN3)cccc2c1`, the activity, negative = inhibition is 28.8% [at 11.4 µM].

Regarding `CCN(c1ccc(NC(=O)COC(=O)c2ccc3ccccc3n2)cc1)C(C)C`, the AC50 was 4.47 µM (active).

Take `CC(=O)N[C@H](Cc1ccc(O)cc1)C(=O)O`: the activity, negative = inhibition is -9.65% [at 11.4 µM].

Regarding `CCCCN1CCC(CCC(=O)c2cc(Cl)c(N)cc2OC)CC1`, the “activity, negative = inhibition” value is -9.04%.

`COCCn1c(=O)c(-c2cccc(C#N)c2)nc2cnc(N3CCNCC3)nc21`: the “activity, negative = inhibition” value is -35.5%.

For `CCOC(=S)SCC(=O)O`, the “activity, negative = inhibition” value is 38.2% [at 11.4 µM].

On to `COC(=O)c1sccc1NC(=O)CSc1ccc(Cl)cc1`, for which the AC50 is 7.08 µM (active).

Regarding `Nc1nc2c(c(=O)[nH]1)CN(c1ccc(S(N)(=O)=O)cc1)CN2`, the activity, negative = inhibition is 24.4% [at 11.4 µM].

`CO[C@@H]1/C=C\CC(=O)N[C@@H](C)C(=O)OC[C@@H](OC)[C@H](C)/C=C\CC(=O)OC[C@H]1C`: the activity, negative = inhibition is -30.6% [at 11.4 µM].

On to `CN1CCN(NC(=O)c2ccccc2F)CC1`, for which the “activity, negative = inhibition” value is 2.59%.

`C=CCn1c(SCC(=O)N2CCc3ccccc3C2)nc2ccccc2c1=O`: the AC50 was 1.58 µM (active).

On to `Fc1ccc(C(OCCCc2cnc[nH]2)c2ccc(F)cc2)cc1`, for which the AC50 was 0.00398 µM (active).

Take `CCOC(=O)c1sc(C)c(C(=O)NCC(C)(C)CN(C)C)c1N`: the half-maximal activity concentration (AC50) is 28.2 µM (active).

Turning to `CCNc1ncc2nc(-c3ccccc3)c(=O)n(CCC#N)c2n1`, the “activity, negative = inhibition” value is -3.99%.

As for `COc1ccc(C(=O)Nc2cccc(OC(=O)c3ccc(C)c(C)c3)c2)cc1`, the AC50 was 7.94 µM (active).

As to `C#CCCCO/N=C1/C[C@@H](O)[C@@H](O)[C@@H]2[C@@H]3C(=O)N(CCC(=O)OCC)C(=O)[C@H]3CC[C@@H]12`, the “activity, negative = inhibition” value was -1.53% [at 11.4 µM].

As for `CCc1nnc(NC(=O)CCC(=O)N2CCN(c3ccccn3)CC2)s1`, the “activity, negative = inhibition” value was -16.9%.

As to `Cn1ncc2c(Nc3cccc(C(=O)O)c3)ncnc21`, the “activity, negative = inhibition” value is -25.1%.

Turning to `CCC(=O)N[C@@H]1CCc2cccc(OC)c2C1`, the “activity, negative = inhibition” value was -5.91%.

On to `O=C1c2c(O)cc(O)cc2O[C@@H](c2ccc(O)c(O)c2)[C@H]1O`, for which the “activity, negative = inhibition” value is -32.5%.

As for `c1ccc2cc(-c3csnn3)ccc2c1`, the AC50 is 3.98 µM (active).

On to `O=[N+]([O-])c1ccc2nc(-c3ccc(Cl)cc3)n(OCc3ccccc3)c2c1`, for which the “activity, negative = inhibition” value was 20.2%.

Turning to `CS(=O)(=O)N(CC(=O)Nc1c(F)cccc1F)c1ccc(C23CC4CC(CC(C4)C2)C3)cc1`, the AC50 was 11.2 µM (active).

In the case of `CCCCc1ccc2nc(NC(=O)OC)[nH]c2c1`, the activity, negative = inhibition is -17.4% [at 25.6 µM].

In the case of `CN(C)C(=C(C#N)C#N)N1CCN(c2ccc(Cl)c(Cl)c2)CC1`, the half-maximal activity concentration (AC50) is 10 µM (active).

`CCOC(=O)c1c(C)[nH]c(C)c1C(=O)COC(=O)c1cccc(S(=O)(=O)N(CC)CC)c1`: the AC50 was 0.447 µM (active).

With `O=C(N/N=C/c1ccc2cccc(OCc3ccccc3)c2n1)c1ccc(Br)cc1`, the AC50 was 3.55 µM (active).

Turning to `CC1CCCC(C)N1C(=O)c1cc(-c2ccc(Cl)c(Cl)c2)on1` (stereo not given), the AC50 was 11.2 µM (active).

As to `Nc1nc(Br)c2ccccc2c1-c1ccc(F)cc1`, the AC50 is 2.82 µM (active).

Turning to `CC1(C)OC(C(N)=O)C(C(N)=O)O1` (stereo not given), the “activity, negative = inhibition” value is -17.1%.

In the case of `COc1ccc(-c2nc(-c3ccccc3)c(-c3cc([N+](=O)[O-])ccc3C)[nH]2)cc1O`, the AC50 is 8.91 µM (active).

For `Cc1ccccc1C(=O)NN(C)c1nc2ccccc2nc1C(F)(F)F`, the AC50 was 0.355 µM (active).

Consider `CC(=O)N[C@@H](CC(=O)O)C(=O)N[C@@H](CCC(=O)O)C(=O)O` (Ac-Asp-Glu-OH), for which the AC50 result was “inactive”.

Take `O=c1c(-c2cccs2)nc2cnc(N3CCOCC3)nc2n1-c1ccccc1`: the “activity, negative = inhibition” value was -11.6%.

Take `CN1CCCC2(CCN(C(=O)c3cnccn3)CC2)C1`: the “activity, negative = inhibition” value was 5.74%.

As for `O=C1NC(c2cccc([N+](=O)[O-])c2)=CCN1c1ccccc1O`, the AC50 is 6.31 µM (active).

Turning to `CCCCCOc1ccc(C(=O)NCC2(c3ccccc3)CCOCC2)cc1`, the AC50 is 7.94 µM (active).

Consider `COc1ccc(-c2nnc(-c3cccnc3)o2)cc1`, for which the AC50 is 17.8 µM (active).

For the molecule `COC(=O)c1cc(C#N)c(NCc2ccc(Cl)cc2Cl)nc1C`, the “activity, negative = inhibition” value was -14%.

With `CC(C)=NOC[C@@H](O)COCc1ccco1`, the activity, negative = inhibition was -10.6% [at 11.4 µM].

Regarding `NCS(=O)(=O)O`, the “activity, negative = inhibition” value is 8.81% [at 11.4 µM].

Turning to `CSc1nc(Oc2ccc(=O)[nH]n2)nc(N(C)C)n1`, the “activity, negative = inhibition” value was -10.6%.

As for `CSc1cccc(NC(=O)OC2CCCCCCCCCCC2)c1`, the activity, negative = inhibition was -41.3% [at 11.4 µM].

As to `CC(=O)Nc1cc(S(=O)(=O)Nc2ccccc2)c(C)cc1C`, the AC50 was 25.1 µM (active).

Consider `CCNc1ncc2nc(C)c(=O)n(C)c2n1`, for which the “activity, negative = inhibition” value is -43.7%.

As for `COCC(=O)N1CCC2(CC1)CN(c1ccccn1)C2`, the “activity, negative = inhibition” value was 25.7%.

Turning to `Cc1noc(C)c1C(=O)N1CCC2(CC1)CN(c1ncccn1)C2`, the “activity, negative = inhibition” value is -18.2%.

With `CCC1CCCCN1CCn1c(=S)[nH]c2cc(OC)c(OC)cc2c1=O` (stereo not given), the “activity, negative = inhibition” value is 2.9%.
